# Results: the supplement of paper PMC9492666
# Counter-ions that a name gives are not always drawn.
# How the values were obtained:
# HCC1937 = experiment: relative cell viability, compound + RSL3, vs DMSO (fraction of DMSO control); higher = less growth inhibition; conditions: 72 h
# MDA-MB-231 = experiment: as above; conditions: 72 h
# 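Further: breast cancer cell viability read out with the CCK-8 kit after co-treatment of each compound with the ferroptosis inducer RSL3.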
SMILES,relative cell viability (HCC1937),relative cell viability (MDA-MB-231)
c1cc(-c2cnn3cc(-c4ccc(OCCN5CCCCC5)cc4)cnc23)ccn1 [Dorsomorphin] + COC(=O)c1ccc([C@H]2c3[nH]c4ccccc4c3C[C@H](C(=O)OC)N2C(=O)CCl)cc1 [RSL3],0.123,0.31
NC(=O)c1ncn([C@@H]2O[C@H](CO)[C@@H](O)[C@H]2O)c1N [AICAR (Acadesine)] + COC(=O)c1ccc([C@H]2c3[nH]c4ccccc4c3C[C@H](C(=O)OC)N2C(=O)CCl)cc1 [RSL3],0.646,0.584
O=C(Nc1ccc(C(O)(C(F)(F)F)C(F)(F)F)cc1)c1ccc(C(F)(F)F)cc1 + COC(=O)c1ccc([C@H]2c3[nH]c4ccccc4c3C[C@H](C(=O)OC)N2C(=O)CCl)cc1 [RSL3],0.264,0.255
C[N+](C)(C)CC(O)CC(=O)[O-] (stereo not drawn) [L(-)-Carnitine] + COC(=O)c1ccc([C@H]2c3[nH]c4ccccc4c3C[C@H](C(=O)OC)N2C(=O)CCl)cc1 [RSL3],0.621,0.523
O=C(O)c1cccc(N=Nc2c(O)[nH]c3ccc(S(=O)(=O)NCc4ccc(F)cc4)cc23)c1 + COC(=O)c1ccc([C@H]2c3[nH]c4ccccc4c3C[C@H](C(=O)OC)N2C(=O)CCl)cc1 [RSL3],0.516,0.611
COc1cc(N(C)C)cc(CN(C)CCc2ccc([N+](=O)[O-])cc2)c1O [CDC25 Phosphatase Inhibitor I] + COC(=O)c1ccc([C@H]2c3[nH]c4ccccc4c3C[C@H](C(=O)OC)N2C(=O)CCl)cc1 [RSL3],0.454,0.886
CCN(CC)CCCC(C)Nc1c2ccc(Cl)cc2nc2ccc(OC)cc12 (configuration not stated) [Quinacrine dihydrochloride] + COC(=O)c1ccc([C@H]2c3[nH]c4ccccc4c3C[C@H](C(=O)OC)N2C(=O)CCl)cc1 [RSL3],0.301,0.283
NC(CO)C(=O)O (racemic) [DL-Serine] + COC(=O)c1ccc([C@H]2c3[nH]c4ccccc4c3C[C@H](C(=O)OC)N2C(=O)CCl)cc1 [RSL3],0.399,0.594
CS(=O)(=O)c1ccc(-c2nnc(/C=C/c3nnc(-c4ccc(C#N)cc4)o3)n2-c2ccccc2Cl)nc1 + COC(=O)c1ccc([C@H]2c3[nH]c4ccccc4c3C[C@H](C(=O)OC)N2C(=O)CCl)cc1 [RSL3],0.508,0.502
COC(=O)N(CC(=O)O)Cc1cccc(OCc2nc(-c3ccc(Cl)cc3)oc2C)c1 + COC(=O)c1ccc([C@H]2c3[nH]c4ccccc4c3C[C@H](C(=O)OC)N2C(=O)CCl)cc1 [RSL3],0.538,0.709
O=C(OC(C(F)(F)F)C(F)(F)F)N1CCN(Cc2ccc(C(F)(F)F)cc2N2CCCC2)CC1 + COC(=O)c1ccc([C@H]2c3[nH]c4ccccc4c3C[C@H](C(=O)OC)N2C(=O)CCl)cc1 [RSL3],0.928,0.613
COc1c(/C=C/C(=O)c2ccc(O)cc2)ccc(O)c1CC=C(C)C + COC(=O)c1ccc([C@H]2c3[nH]c4ccccc4c3C[C@H](C(=O)OC)N2C(=O)CCl)cc1 [RSL3],0.579,0.585
CN(CCOc1ccc(CC2SC(=O)NC2=O)cc1)c1ccccn1 (configuration not stated) [Rosiglitazone maleate] + COC(=O)c1ccc([C@H]2c3[nH]c4ccccc4c3C[C@H](C(=O)OC)N2C(=O)CCl)cc1 [RSL3],0.758,0.516
CCCc1cc(-c2nc(-c3ccc(NS(C)(=O)=O)cc3)cs2)ccn1 + COC(=O)c1ccc([C@H]2c3[nH]c4ccccc4c3C[C@H](C(=O)OC)N2C(=O)CCl)cc1 [RSL3],0.322,0.551
Cc1nc2ccc(NCc3cccc(C(F)(F)F)c3)cc2n(CCNC(=O)CO)c1=O + COC(=O)c1ccc([C@H]2c3[nH]c4ccccc4c3C[C@H](C(=O)OC)N2C(=O)CCl)cc1 [RSL3],0.354,0.567
Cc1cc(C)c(S(=O)(=O)Nc2cccc(C(F)(F)F)c2)c(C)c1 + COC(=O)c1ccc([C@H]2c3[nH]c4ccccc4c3C[C@H](C(=O)OC)N2C(=O)CCl)cc1 [RSL3],0.504,0.775
COc1cc(F)c(C(C)C)cc1-c1ccc(C(F)(F)F)cc1CN1C(=O)O[C@H](c2cc(C(F)(F)F)cc(C(F)(F)F)c2)[C@@H]1C [Anacetrapib] + COC(=O)c1ccc([C@H]2c3[nH]c4ccccc4c3C[C@H](C(=O)OC)N2C(=O)CCl)cc1 [RSL3],0.622,0.497
O=C(c1c2ccccc2cc2ccccc12)N1CCC(N2CCC[C@@H](C(=O)N3CCOCC3)C2)CC1 + COC(=O)c1ccc([C@H]2c3[nH]c4ccccc4c3C[C@H](C(=O)OC)N2C(=O)CCl)cc1 [RSL3],0.352,0.366

SMILES,relative cell viability (HCC1937),relative cell viability (MDA-MB-231)
Cc1nc2ccc(C(=O)N3CCC4(CC3)CC(=O)c3c(cnn3C(C)C)C4)cc2[nH]1 + COC(=O)c1ccc([C@H]2c3[nH]c4ccccc4c3C[C@H](C(=O)OC)N2C(=O)CCl)cc1 [RSL3],0.402,0.591
CN(C)CCOC(=O)COc1ccc(Cl)cc1 [Meclofenoxate hydrochloride] + COC(=O)c1ccc([C@H]2c3[nH]c4ccccc4c3C[C@H](C(=O)OC)N2C(=O)CCl)cc1 [RSL3],0.612,0.574
C[C@H](CCC(=O)O)[C@H]1CC[C@H]2[C@@H]3C[C@H](O)[C@@H]4C[C@H](O)CC[C@]4(C)[C@H]3CC[C@]12C [Hyodeoxycholic acid] + COC(=O)c1ccc([C@H]2c3[nH]c4ccccc4c3C[C@H](C(=O)OC)N2C(=O)CCl)cc1 [RSL3],0.829,0.611
C=C[C@H]1CN2CC[C@H]1C[C@@H]2[C@@H](O)c1ccnc2ccc(OC)cc12 [Quinidine sulfate] + COC(=O)c1ccc([C@H]2c3[nH]c4ccccc4c3C[C@H](C(=O)OC)N2C(=O)CCl)cc1 [RSL3],0.439,0.673
Fc1ccc(-c2c3cccc(C(F)(F)F)c3nn2Cc2ccc(F)cc2Cl)cc1 + COC(=O)c1ccc([C@H]2c3[nH]c4ccccc4c3C[C@H](C(=O)OC)N2C(=O)CCl)cc1 [RSL3],0.756,0.578
CCC1C(O)C2C3CCC(C(C)CCO)C3(C)CCC2C2(C)CCC(O)CC12 (configuration not stated) + COC(=O)c1ccc([C@H]2c3[nH]c4ccccc4c3C[C@H](C(=O)OC)N2C(=O)CCl)cc1 [RSL3],0.399,0.364
Cc1c(C(=O)NN2CCOCC2)nn(-c2ccc(Cl)cc2Cl)c1-c1ccc(I)cc1 + COC(=O)c1ccc([C@H]2c3[nH]c4ccccc4c3C[C@H](C(=O)OC)N2C(=O)CCl)cc1 [RSL3],0.0566,0.297
CCCCCCCCCCC[C@@H](C[C@@H]1OC(=O)[C@H]1CCCCCC)OC(=O)[C@H](CC(C)C)NC=O [Orlistat] + COC(=O)c1ccc([C@H]2c3[nH]c4ccccc4c3C[C@H](C(=O)OC)N2C(=O)CCl)cc1 [RSL3],0.572,0.167
CC1=C(/C=C/C(C)=C/C=C/C(C)=C/C=C/C=C(C)/C=C/C=C(C)/C=C/C2=C(C)C(=O)[C@@H](O)CC2(C)C)C(C)(C)C[C@H](O)C1=O [Astaxanthin] + COC(=O)c1ccc([C@H]2c3[nH]c4ccccc4c3C[C@H](C(=O)OC)N2C(=O)CCl)cc1 [RSL3],0.562,0.689
CC[C@@H]1/C=C(\C)C[C@H](C)C[C@H](OC)[C@H]2O[C@@](O)(C(=O)C(=O)N3CCCC[C@H]3C(=O)O[C@H](/C(C)=C/[C@@H]3CC[C@@H](O)[C@H](OC)C3)[C@H](C)[C@@H](O)CC1=O)[C@H](C)C[C@@H]2OC [Ascomycin] + COC(=O)c1ccc([C@H]2c3[nH]c4ccccc4c3C[C@H](C(=O)OC)N2C(=O)CCl)cc1 [RSL3],0.1,0.236
CN(CCOc1ccc(CC2SC(=O)NC2=O)cc1)c1ccccn1 (configuration not stated) [Rosiglitazone HCl] + COC(=O)c1ccc([C@H]2c3[nH]c4ccccc4c3C[C@H](C(=O)OC)N2C(=O)CCl)cc1 [RSL3],0.486,0.714
"CCCCCCCCCCC#CC#CCCCCCCCCC(=O)O [10,12-Tricosadiynoic acid] + COC(=O)c1ccc([C@H]2c3[nH]c4ccccc4c3C[C@H](C(=O)OC)N2C(=O)CCl)cc1 [RSL3]",0.4,0.634
CCN(CC)Cc1ccc(C(=O)N(CCc2ccccc2OC)[C@@H]2CCNC2)cc1 + COC(=O)c1ccc([C@H]2c3[nH]c4ccccc4c3C[C@H](C(=O)OC)N2C(=O)CCl)cc1 [RSL3],0.666,0.784
CC(C)OC(=O)C(C(=O)OC(C)C)=C1SC=CS1 [Malotilate] + COC(=O)c1ccc([C@H]2c3[nH]c4ccccc4c3C[C@H](C(=O)OC)N2C(=O)CCl)cc1 [RSL3],0.337,0.547
O=C(NC1CCN(CCCCC2(C(=O)NCC(F)(F)F)c3ccccc3-c3ccccc32)CC1)c1ccccc1-c1ccc(C(F)(F)F)cc1 [Lomitapide] + COC(=O)c1ccc([C@H]2c3[nH]c4ccccc4c3C[C@H](C(=O)OC)N2C(=O)CCl)cc1 [RSL3],0.173,0.391
Cc1ccc(Oc2nc3cc(-c4ccc(-c5ccccc5)cc4)c(Cl)cc3[nH]2)cc1C(=O)O + COC(=O)c1ccc([C@H]2c3[nH]c4ccccc4c3C[C@H](C(=O)OC)N2C(=O)CCl)cc1 [RSL3],0.538,0.6
O=C1c2cccc(O)c2C(=O)c2c(O)cccc21 [Antrapurol] + COC(=O)c1ccc([C@H]2c3[nH]c4ccccc4c3C[C@H](C(=O)OC)N2C(=O)CCl)cc1 [RSL3],0.583,0.537
O=c1oc2ccccc2cc1O [3-Hydroxycoumarin] + COC(=O)c1ccc([C@H]2c3[nH]c4ccccc4c3C[C@H](C(=O)OC)N2C(=O)CCl)cc1 [RSL3],0.587,0.682
